Bioassay records as filed in PubChem.
Six1-Eya2 inh: qHTS Assay for Inhibitors of the Six1/Eya2 Interaction; Homeobox protein SIX1 (Homo sapiens) + Protein phosphatase EYA2 (Homo sapiens), …; AlphaScreen GST-Six1/His-Eya2 binding, biochemical; stronger effect = lower value; activity change, % (test concentration not listed); hit rate 0.56% among 360,000; in the data active = activity change below about -65%; inconclusive = mostly about -30% to -63%; also: % is scaled to controls: 0 for no effect and ±100 for the full control effect
Target sequence (O00167 whole entry, looked up): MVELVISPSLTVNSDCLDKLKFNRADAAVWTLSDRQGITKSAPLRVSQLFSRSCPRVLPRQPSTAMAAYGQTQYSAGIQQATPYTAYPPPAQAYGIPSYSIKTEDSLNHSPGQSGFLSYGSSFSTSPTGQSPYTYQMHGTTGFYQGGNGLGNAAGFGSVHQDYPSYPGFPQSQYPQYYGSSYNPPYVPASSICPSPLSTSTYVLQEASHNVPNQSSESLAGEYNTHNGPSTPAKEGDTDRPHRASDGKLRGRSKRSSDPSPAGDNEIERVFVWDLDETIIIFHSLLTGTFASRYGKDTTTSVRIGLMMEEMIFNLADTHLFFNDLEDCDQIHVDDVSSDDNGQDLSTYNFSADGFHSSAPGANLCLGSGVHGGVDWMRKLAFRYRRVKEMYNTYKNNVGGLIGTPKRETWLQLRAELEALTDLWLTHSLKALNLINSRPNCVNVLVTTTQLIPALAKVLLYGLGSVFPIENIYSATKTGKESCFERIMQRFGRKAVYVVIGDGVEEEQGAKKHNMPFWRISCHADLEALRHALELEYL
Target sequence (Q15475 whole entry, looked up): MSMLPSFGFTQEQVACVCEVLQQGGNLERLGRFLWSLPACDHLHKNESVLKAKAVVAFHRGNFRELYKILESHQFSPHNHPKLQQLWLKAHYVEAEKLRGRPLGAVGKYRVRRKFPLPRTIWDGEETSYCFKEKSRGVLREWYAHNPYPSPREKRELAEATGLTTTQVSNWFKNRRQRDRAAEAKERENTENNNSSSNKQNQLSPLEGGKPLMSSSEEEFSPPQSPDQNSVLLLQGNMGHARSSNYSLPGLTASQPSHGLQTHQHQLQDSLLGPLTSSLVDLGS
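GST-Six1 + His-Eya2 (5X stock: 250/500 nM); Tris pH 8.0, 300 mM NaCl, 0.05% BSA, 0.02% Tween 20; GSH donor/Ni acceptor beads; 1 h 37 °C dark; AlphaScreen readout.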
ATXN viability: Viability Counterscreen for Primary qHTS for Inhibitors of ATXN expression | AID 651635, 2014 | S2 cells (HEK-293 line with an ATXN2-luciferase reporter) viability, CellTiter-Fluor protease fluorescence, 24 h | hit rate 0.49% among 400,000 | Potency, µM (highest dose often 56.7 µM), actives largely listed as cytotoxic; also: potency is read from the fitted curve at half-maximal effect; nearly all actives have a fitted effect of over 40% in size
HepG2 viability: qHTS for Inhibitors of TGF-b: Cytotox Counterscreen. HepG2 CAGA-GFP viability, ATP luminescence, 18 h. Potency, µM (doses to about 46.1 µM), for the others: at the highest dose activity change, negative = cytotoxicity, most hits filed as cytotoxic. hit rate 0.76% among 410,000. AID 588856, 2011; also: potency is read from the fitted curve at half-maximal effect
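CellTiter-Glo luminescence gave cytotoxicity after 18 hours at 37 degrees C. The cells were HepG2 CAGA-GFP in 1% FBS DMEM, stimulated with 500 pg/mL TGF-beta after compound addition. %Activity was normalised to no-cell wells (complete cell-killing) and DMSO (no toxicity), and curves were fitted and classified.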
TGFb inhibitor: qHTS for Inhibitors of TGF-b | Potency, µM (highest dose often 46.1 µM), inactives show at the top dose activity, negative = inhibition, actives largely listed as inhibitors | HepG2 CAGA-GFP TGF-b/SMAD3 reporter, GFP fluorescence, 18 h; TGF-beta stimulated, 500 pg/mL final | AID 588855, 2011 | hit rate 1.2% among 410,000; also: potency is read from the fitted curve at half-maximal effect; % is scaled to controls: 0 for no effect and ±100 for the full control effect; nearly all actives have a fitted effect of over 65% in size
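First, reporter cells (HEPG2 CAGA-GFP) rested 2 h at 37 degrees C. Next, compounds were pinned in and TGF-beta added to 500 pg/mL final. After 18 h, GFP was imaged per cell and summed per well.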
ATXN2 expr inh: Primary qHTS for Inhibitors of ATXN expression; hit rate 0.72% among 360,000; AID 1745845, 2022; Potency, µM (titrated, usually from 57 µM), for inactives: at the top dose activity change, negative = inhibition, hits mostly inhibitors; HEK-293 ATXN2-luciferase reporter, luminescence, 24 h; also: potency is read from the fitted curve at half-maximal effect; % is scaled to controls: 0 for no effect and ±100 for the full control effect; nearly all actives have a fitted effect of over 55% in size
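qHTS (up to 57 uM final) was run with 24 h compound exposure of reporter cells at 37 °C. Each well was multiplexed: SteadyGlo luminescence measured ATXN2-luciferase expression after a fluorogenic Gly-Phe-AFC viability readout (25 uM final).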
CtBP-E1A blk: qHTS Assay for Inhibitors of the CtBP/E1A Interaction; CtBP / adenovirus E1A interaction (AlphaScreen); AlphaScreen GST-E1A/His-CtBP binding, 1536-well; stronger effect = lower value; activity change, % (test concentration not listed); hit rate 0.49% among 340,000; AID 651724, 2012; in the data active = activity change below about -65%; inconclusive = mostly about -30% to -63%; also: % is scaled to controls: 0 for no effect and ±100 for the full control effect
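In 5 uL wells, 23 nL compound meets equimolar GST-E1A and His-CtBP (5X stock 125 nM each) for 2 h, 37 °C. Beads (5X, 50 ug/mL) then 1 h, 37 °C, dark.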
* marks the source's active call; other numbers are inactive results; i = inactive; ? = inconclusive; nt = no result shown; ! = a repeat was not active. Most compounds without a hit are left out; they make up all but 2.8% or so of the library. Unless noted, calls follow the shape of the dose curve; as a rule, active = well fitted curve in the direction sought with a large enough effect; inconclusive = small, poorly fitted or top-dose-only effect, or another doubt; inactive = no such curve, though single readings can be large; an effect the other way counts as inactive or inconclusive.

SMILES	Six1-Eya2 inh	ATXN viability	HepG2 viability	TGFb inhibitor	ATXN2 expr inh	CtBP-E1A blk
CCC1(C2CCN(Cc3cccc4ccccc34)CC2)NC(=O)N(Cc2ccc3c(c2)OCO3)C1=O (configuration not stated)	nt	i	nt	nt	nt	nt
COc1nc(OC)nc(Oc2ccc(Cl)cc2[N+](=O)[O-])n1	-11	i	-4%	10%	4%	-3
CN(C)C(=S)SC(=S)N(C)C	nt	2.5µM*	nt	nt	2.5µM*	nt
CCc1ccc(NC(=O)c2ccc(CNS(=O)(=O)c3ccc4c(c3)C(C)(C)C(=O)N4C)cc2)cc1	nt	nt	-28%	-31%	nt	nt
O=C(c1cccs1)N(Cc1cccnc1)c1nc2c(Cl)cccc2s1	nt	nt	-42%	18µM*	nt	nt
Cc1cccc(C(=O)N2CCC(=O)N(C(COCc3cccc(C(F)(F)F)c3)Cc3ccccc3)CC2)c1 (configuration not stated)	3	32µM*	-56%	?	0%	1
COc1ccc(-c2nc3cc(NC(=O)Cc4ccc(Cl)cc4)ccc3o2)cc1OC	nt	nt	0%	?	nt	nt
CCN1CCN(Cc2ccc(NC(=O)c3cc(NC(=O)c4cncc(-c5cccs5)c4)cc(OC)c3)cc2C(F)(F)F)CC1	-10	35µM*	14µM*!	14µM*	25µM*!	-7
Cc1ccc(S(=O)(=O)n2c(N)nc3ccccc32)cc1	2	i	-19%	?	1%	6
COc1ccc(-c2cc(=O)c3cc(F)ccc3[nH]2)cc1	10	i	5%	12%	23%	nt
Cc1ccc(NC(=O)Cc2csc(C)n2)c(C)c1	nt	nt	-13%	-28%	nt	nt
COc1ccc(CNC(=O)c2cc3c(=O)n(Cc4ccco4)ccc3nc2C)c(OC)c1	nt	nt	-14%	?	nt	nt
N#Cc1ccc(C(=O)Nc2ccc3c(c2)N(C2CCCC2)C(=O)c2ccccc2S3)cc1	nt	i	-8%	5.6µM*	-1%	nt
Cc1ccc2c(c1)c1c(n2CC(O)Cn2c(C)nc3ccccc32)CCCC1 (configuration not stated)	2	32µM*	-96%	?	?	-28
COc1ccc(N(CC(=O)Nc2cc(Cl)ccc2OC)S(=O)(=O)c2c(C)[nH]c(=O)[nH]c2=O)cc1	-90*	i	-12%	-2%	-8%	-95*
Cn1cc(CN2CCCC(C(=O)Nc3ccc(-c4cccc(F)c4)cc3)C2)cn1 (configuration not stated)	0	32µM*	-99%	?	nt	nt
COc1cc(=O)n2c(c1C(=O)N(C)Cc1nonc1C)CCN(C(=O)c1ccc(C)c(C)c1)CC2	nt	i	nt	nt	nt	nt
CCCCOc1ccccc1NC(=O)Cn1c(-c2nonc2N)nc2ccccc21	8	14µM*	-20%	?	?	8
CCOc1ccc(NC(=O)CSc2ncc(S(=O)(=O)c3ccc(F)c(C)c3)c(=O)[nH]2)cc1	nt	i	-10%	0%	4%	nt
CCOC(=O)c1ccc(NC(=O)C(Cc2ccccc2)NS(=O)(=O)c2ccc(Br)s2)cc1 (configuration not stated)	nt	i	-2%	-8%	5%	nt
CC(C)N1CCN(Cc2ccc(-c3ccccc3)cc2)CC1CCO (configuration not stated)	0	i	-20%	0%	-24%	2
O=C(NCc1ccc(Cl)cc1)c1ccc(-c2ccccc2C(F)(F)F)o1	-13	i	-59%	16µM*	-17%	4
Cc1ccc(-c2nnn3c2nc(N2CCC(C)CC2)c2ccccc23)cc1	nt	i	-13%	31%	23%	nt
OC(CNCc1ccco1)Cn1c2ccccc2c2ccccc21 (configuration not stated)	-7	i	18µM*	?	-26%	-3
Cc1cc(N2CCN(c3ccc(C(F)(F)F)cc3[N+](=O)[O-])CC2)c2ccccc2n1	-4	nt	-61%	10µM*	nt	nt
SMILES	Six1-Eya2 inh	ATXN viability	HepG2 viability	TGFb inhibitor	ATXN2 expr inh	CtBP-E1A blk
CCOC(=O)C(C(=O)OCC)c1cc(Br)c2noc3c2c1C(=O)c1ccccc1-3	-10	20µM*	-53%	6.3µM*	11µM*	-16
CCN1/C(=C\C(=S)Nc2ccccc2)Sc2ccccc21	?	?	-33%	11µM*	-31%	-1
Cc1c([N+](=O)[O-])cnc2ccccc12	nt	nt	-66%	-23%	nt	nt
O=C(CN1C(=O)COc2ccc(S(=O)(=O)N3CCCCC3)cc21)NCCc1ccc(Cl)cc1	nt	nt	-5%	?	nt	nt
CCN(c1ccccc1)S(=O)(=O)c1ccc2[nH]cc(C(=O)NC3CCCCC3)c(=O)c2c1	nt	?	-101%	7.9µM*	?	nt
COc1ccccc1CNc1nc(NCc2ccccc2F)c2sccc2n1	-10	?	-121%	13µM*	?	-9
C=CCC[C@H](Cc1ccc(F)cc1)C(=O)OC[C@@H](Cc1c[nH]c2ccccc12)NC(=O)[C@@H](CC=C)CC(=O)N[C@@H](CO)Cc1ccccc1	-8	13µM*	-56%	10µM*	?	-3
N#CC1=C(SCC(=O)NC2CC2)NC(=O)C(C#N)C12CCCCC2 (configuration not stated)	10	i	0%	0%	2%	15
COc1cccc(Nc2nc(-c3sc(N)nc3C)cs2)c1	?	i	4%	4%	37%	-72*
COc1ccc(CC(=O)Nc2nc3ccccc3[nH]2)cc1	3	i	4%	18%	7%	8
Nc1ccccc1SC(CC(=O)c1ccccc1)c1ccccc1 (configuration not stated)	-19	?	-58%	?	nt	1
O=C(Nc1ccc(Nc2ccccc2)cc1)c1ccc(Cl)cc1	-8	i	-24%	-9%	nt	nt
COC(=O)c1ccc(NC(=O)c2cn(-c3ccccc3)nc2-c2ccncc2)cc1	-11	i	7.1µM*	8%	5%	-2
CCOc1ccccc1Nc1ccnc2cc(Cl)ccc12	0	?	-15%	?	?	30
CC(C)=CCOc1ccc([C@@H]2COc3c(ccc4c3C=CC(C)(C)O4)C2)c(O)c1	-16	25µM*	14µM*	13µM*	?	-7
COc1cccc(CNCCSc2nnnn2C)c1OCc1ccc(Cl)cc1	nt	i	0%	18µM*	?	nt
O=[N+]([O-])c1ccc(Sc2nnnn2-c2ccccc2)nc1	86	?	-94%	16µM*	?	-6
O=C(CSc1cccc2cccnc12)Nc1ccc(S(=O)(=O)N2CCOCC2)cc1	-88*	11µM*	-175%	?	13µM*	-93*
